{"source": "PubChem BioAssay (NCATS)", "note": "Inconclusive results are not listed. The source made the active and inactive calls. Calls follow the shape of the full dose curve. Potency is read from the fitted curve at half-maximal effect."}
{"assay": "Cell Viability - MRC5 (AID 434);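 also: cells exposed to compound for 40 hours at 37 °C; potency reflects cytotoxicity seen as loss of intracellular ATP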", "settings": "MRC5 lung fibroblast viability, qHTS", "how_it_was_run": "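MRC5 normal human lung fibroblasts (1500/well) were treated with compounds for 40 hr at 37 °C in complete medium, and viable cells were measured as intracellular ATP by CellTiter-Glo luminescence. AC50 came from Hill fits, normalized to DMSO and 100 uM tamoxifen.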"}
{"smiles": "C=C(C)OC(C)=O", "Potency": "> 92 µM (inactive)"}
{"smiles": "NC(=O)NC(N)=O", "Potency": "> 92 µM (inactive)"}
{"smiles": "CC(=O)Nc1ccccc1C", "Potency": "> 92 µM (inactive)"}
{"smiles": "CCc1ccccc1O", "Potency": "> 92 µM (inactive)"}
{"smiles": "Cc1cccc(C)c1", "Potency": "> 92 µM (inactive)"}
{"smiles": "O=C(O)c1ccccc1[N+](=O)[O-]", "Potency": "> 92 µM (inactive)"}
{"smiles": "C=CCCCCCCC=C", "Potency": "> 92 µM (inactive)"}
{"smiles": "Cc1ccc2c(c1[N+](=O)[O-])C(=O)c1ccccc1C2=O", "Potency": "> 92 µM (inactive)"}
{"smiles": "CC(C)(C)OC=O", "Potency": "> 92 µM (inactive)"}
{"smiles": "CC(C)(c1cc(Br)c(OCC(Br)CBr)c(Br)c1)c1cc(Br)c(OCC(Br)CBr)c(Br)c1", "note": "(centres undefined)", "Potency": "> 92 µM (inactive)"}
{"smiles": "CCCCCCCCCCCCC1CO1", "note": "(centres undefined)", "Potency": "> 92 µM (inactive)"}
{"smiles": "CCCOCC(C)O", "note": "(centres undefined)", "Potency": "> 92 µM (inactive)"}
{"smiles": "Cc1c(N)cccc1[N+](=O)[O-]", "Potency": "> 92 µM (inactive)"}
{"smiles": "Nc1ccccc1[N+](=O)[O-]", "Potency": "> 92 µM (inactive)"}
{"smiles": "O=C(O)c1c(Cl)cccc1Cl", "Potency": "> 92 µM (inactive)"}
{"smiles": "Nc1nc(-c2ccccc2)cs1", "Potency": "> 92 µM (inactive)"}
{"smiles": "CCC(C)=O", "Potency": "> 92 µM (inactive)"}
{"smiles": "Nc1c(Cl)cc(Cl)cc1Cl", "Potency": "> 92 µM (inactive)"}
{"smiles": "CCOc1ccccc1N", "Potency": "> 92 µM (inactive)"}
{"smiles": "O=Cc1ccc(CO)o1", "Potency": "> 92 µM (inactive)"}
{"smiles": "C=C(C)C(=O)OCC(C)O", "note": "(centres undefined)", "Potency": "> 92 µM (inactive)"}
{"smiles": "Nc1ccc(Cl)cc1[N+](=O)[O-]", "Potency": "> 92 µM (inactive)"}
{"smiles": "CCCCC=O", "Potency": "> 92 µM (inactive)"}
{"smiles": "COC(=O)c1ccccc1", "Potency": "> 92 µM (inactive)"}
{"smiles": "CC(=C/C=C/C(C)=C/C=C/C=C(C)/C=C/C=C(C)/C=C/C(=O)O)/C=C/C(=O)O", "Potency": "> 92 µM (inactive)"}
{"smiles": "Cc1cccc([N+](=O)[O-])c1C(=O)O", "Potency": "> 92 µM (inactive)"}
{"smiles": "Cc1cc(C)cc(N)c1", "Potency": "> 92 µM (inactive)"}
{"smiles": "C1COC1", "Potency": "> 92 µM (inactive)"}
{"smiles": "O=C(O)c1ccccc1C(=O)O", "Potency": "> 92 µM (inactive)"}
{"smiles": "Cc1c(N)cccc1N", "Potency": "> 92 µM (inactive)"}
{"smiles": "CC(=O)c1cc(C)oc1C", "Potency": "> 92 µM (inactive)"}
{"smiles": "CC(C)=CCl", "Potency": "> 92 µM (inactive)"}
{"smiles": "Fc1ccccc1", "Potency": "> 92 µM (inactive)"}
{"smiles": "O=[N+]([O-])c1ccc(Cl)cc1Cl", "Potency": "> 92 µM (inactive)"}
{"smiles": "O=[N+]([O-])c1cc(C(F)(F)F)ccc1Cl", "Potency": "> 92 µM (inactive)"}
{"smiles": "CCc1ccccc1", "Potency": "> 92 µM (inactive)"}
{"smiles": "CCN(CC)c1cccc(O)c1", "Potency": "> 92 µM (inactive)"}
{"smiles": "CC(C)N=C=NC(C)C", "Potency": "> 92 µM (inactive)"}
{"smiles": "CCOC(=O)C(C)C(C)=O", "note": "(centres undefined)", "Potency": "> 92 µM (inactive)"}
